From publication PMC7862700, “An all-to-all approach to the identification of sequence-specific readers for epigenetic DNA modifications on cytosine”

Experiments:
Experiment in all cases: DAPPL (digital affinity profiling via proximity ligation, sequencing); 10 mM Tris-HCl pH 7.5, 50 mM NaCl, 1 mM DTT, 4% glycerol, room temperature, 30 min; GST-TFs on glutathione beads, 16-mer random dsDNA library, 0.1% formaldehyde crosslink after washing; high values mean tight binding
Details in all cases: protein: recombinant; tags: N-terminal GST; dsDNA, one strand shown
[1] = biological target: T1, GABPA (Homo sapiens, UniProt Q06546 1-454)
T1 sequence: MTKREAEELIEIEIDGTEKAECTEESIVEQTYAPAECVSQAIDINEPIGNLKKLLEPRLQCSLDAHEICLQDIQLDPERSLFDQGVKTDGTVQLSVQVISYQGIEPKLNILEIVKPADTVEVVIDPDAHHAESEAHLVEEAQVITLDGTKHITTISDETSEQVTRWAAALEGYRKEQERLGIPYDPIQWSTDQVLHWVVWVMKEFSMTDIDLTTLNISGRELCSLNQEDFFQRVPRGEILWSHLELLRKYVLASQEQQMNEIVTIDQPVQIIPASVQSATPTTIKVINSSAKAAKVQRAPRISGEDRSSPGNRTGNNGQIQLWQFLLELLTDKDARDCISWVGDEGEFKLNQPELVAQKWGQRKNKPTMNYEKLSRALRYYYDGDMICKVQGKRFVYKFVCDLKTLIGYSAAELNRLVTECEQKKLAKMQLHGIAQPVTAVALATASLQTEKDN
In short: (§1)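 GST fusions of human transcription factors were expressed in yeast and captured with glutathione beads. Once given DNA barcodes and pooled alongside a tag-only sample, they were incubated for 30 min at room temperature with 200 nmole of a random double-stranded 16-mer DNA library in Tris/NaCl/DTT/glycerol buffer, then washed, crosslinked (0.1% formaldehyde), proximity-ligated, PCR-amplified and sequenced on an Illumina NextSeq500. The binding signal of each hexamer is its read frequency for a factor divided by its frequency for the tag-only sample.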

[2] = biological target: ELF1 (Homo sapiens, UniProt P32519 1-619)
In short: as §1

[3] = biological target: SPIB (Homo sapiens, UniProt Q01892 1-262)
In short: as §1

[4] = biological target: T2, ELK3 (Homo sapiens, UniProt P41970 1-407)
T2 sequence: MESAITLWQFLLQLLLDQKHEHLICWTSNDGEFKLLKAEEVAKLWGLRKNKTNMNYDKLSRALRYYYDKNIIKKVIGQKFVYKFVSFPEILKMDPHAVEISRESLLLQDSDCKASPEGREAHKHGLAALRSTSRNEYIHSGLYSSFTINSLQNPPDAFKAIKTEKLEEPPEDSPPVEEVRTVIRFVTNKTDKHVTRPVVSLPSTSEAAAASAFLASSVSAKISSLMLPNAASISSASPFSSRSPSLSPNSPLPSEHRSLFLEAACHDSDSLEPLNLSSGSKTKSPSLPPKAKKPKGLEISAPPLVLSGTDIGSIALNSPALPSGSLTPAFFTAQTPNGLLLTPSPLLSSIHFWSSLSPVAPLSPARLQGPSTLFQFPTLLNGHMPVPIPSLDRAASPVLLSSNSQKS
In short: as §1

[5] = biological target: T3, FEV (Homo sapiens, UniProt Q99581 1-238)
T3 sequence: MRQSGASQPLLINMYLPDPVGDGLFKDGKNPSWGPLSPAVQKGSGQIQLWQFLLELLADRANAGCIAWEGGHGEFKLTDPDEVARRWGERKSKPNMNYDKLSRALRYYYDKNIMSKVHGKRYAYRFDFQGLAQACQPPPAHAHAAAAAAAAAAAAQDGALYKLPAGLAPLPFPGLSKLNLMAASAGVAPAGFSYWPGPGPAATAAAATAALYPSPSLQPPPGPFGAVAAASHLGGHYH
In short: as §1

[6] = biological target: ETV5 (Homo sapiens, UniProt P41161 1-510)
In short: as §1

[7] = biological target: ELF4 (Homo sapiens, UniProt Q99607 1-663)
In short: as §1

[8] = biological target: T4, ELK4 (Homo sapiens, UniProt P28324-2 1-405)
T4 sequence: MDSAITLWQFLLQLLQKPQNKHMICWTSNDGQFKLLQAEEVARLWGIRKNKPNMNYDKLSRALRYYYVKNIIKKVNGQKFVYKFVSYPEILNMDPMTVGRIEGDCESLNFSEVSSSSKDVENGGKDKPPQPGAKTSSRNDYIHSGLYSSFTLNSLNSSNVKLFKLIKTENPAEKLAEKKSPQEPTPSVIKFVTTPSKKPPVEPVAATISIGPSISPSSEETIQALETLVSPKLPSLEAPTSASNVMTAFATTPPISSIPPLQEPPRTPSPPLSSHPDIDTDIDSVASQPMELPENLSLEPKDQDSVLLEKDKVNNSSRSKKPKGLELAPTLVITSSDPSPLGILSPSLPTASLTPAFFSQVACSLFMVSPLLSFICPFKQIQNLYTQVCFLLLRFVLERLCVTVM
In short: as §1

[9] = biological target: ETV1 (Homo sapiens, UniProt P50549 1-477)
In short: as §1

[10] = biological target: T5, ERF (Homo sapiens, UniProt P50548 1-548)
T5 sequence: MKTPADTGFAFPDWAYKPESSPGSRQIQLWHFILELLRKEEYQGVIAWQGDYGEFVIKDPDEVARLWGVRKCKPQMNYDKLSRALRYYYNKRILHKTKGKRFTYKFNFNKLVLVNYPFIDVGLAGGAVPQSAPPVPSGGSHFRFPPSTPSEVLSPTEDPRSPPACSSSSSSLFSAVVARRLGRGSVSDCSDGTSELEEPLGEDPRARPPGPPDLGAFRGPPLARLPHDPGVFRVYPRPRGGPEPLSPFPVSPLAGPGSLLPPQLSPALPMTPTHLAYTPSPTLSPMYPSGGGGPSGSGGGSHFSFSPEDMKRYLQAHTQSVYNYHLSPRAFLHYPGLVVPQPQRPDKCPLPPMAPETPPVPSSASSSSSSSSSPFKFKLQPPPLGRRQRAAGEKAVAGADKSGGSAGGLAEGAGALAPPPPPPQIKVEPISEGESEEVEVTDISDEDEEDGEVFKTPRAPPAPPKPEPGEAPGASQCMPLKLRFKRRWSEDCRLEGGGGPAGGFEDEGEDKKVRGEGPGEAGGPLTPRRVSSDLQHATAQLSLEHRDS
In short: as §1

[11] = biological target: T6, ETV3L (Homo sapiens, UniProt Q6ZN32 1-361)
T6 sequence: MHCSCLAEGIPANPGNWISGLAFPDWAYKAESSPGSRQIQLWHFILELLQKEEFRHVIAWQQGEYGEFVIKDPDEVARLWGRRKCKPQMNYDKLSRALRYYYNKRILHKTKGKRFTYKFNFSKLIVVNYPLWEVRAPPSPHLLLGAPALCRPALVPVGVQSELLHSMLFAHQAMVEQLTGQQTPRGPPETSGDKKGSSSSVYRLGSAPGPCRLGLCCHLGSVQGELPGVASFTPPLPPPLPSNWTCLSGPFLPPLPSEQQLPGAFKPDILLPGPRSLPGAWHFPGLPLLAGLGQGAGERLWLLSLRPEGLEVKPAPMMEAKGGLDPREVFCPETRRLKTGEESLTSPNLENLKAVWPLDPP
In short: as §1

[12] = biological target: T7, ETS2 (Homo sapiens, UniProt P15036 1-469)
T7 sequence: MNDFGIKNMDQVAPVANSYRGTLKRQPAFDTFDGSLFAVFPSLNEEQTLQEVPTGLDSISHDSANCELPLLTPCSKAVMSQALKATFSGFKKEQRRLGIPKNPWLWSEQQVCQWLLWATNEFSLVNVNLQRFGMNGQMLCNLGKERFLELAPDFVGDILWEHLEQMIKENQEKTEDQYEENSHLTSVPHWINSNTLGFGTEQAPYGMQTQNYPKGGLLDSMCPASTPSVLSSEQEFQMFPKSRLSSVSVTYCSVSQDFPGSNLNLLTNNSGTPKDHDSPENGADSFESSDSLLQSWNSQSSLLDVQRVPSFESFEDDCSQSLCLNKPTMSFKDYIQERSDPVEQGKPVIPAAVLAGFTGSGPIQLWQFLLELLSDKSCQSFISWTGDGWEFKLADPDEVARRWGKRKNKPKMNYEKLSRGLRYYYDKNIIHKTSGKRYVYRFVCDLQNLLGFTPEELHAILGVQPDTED
In short: as §1

[13] = biological target: T8, ETV7 (Homo sapiens, UniProt Q9Y603 1-341)
T8 sequence: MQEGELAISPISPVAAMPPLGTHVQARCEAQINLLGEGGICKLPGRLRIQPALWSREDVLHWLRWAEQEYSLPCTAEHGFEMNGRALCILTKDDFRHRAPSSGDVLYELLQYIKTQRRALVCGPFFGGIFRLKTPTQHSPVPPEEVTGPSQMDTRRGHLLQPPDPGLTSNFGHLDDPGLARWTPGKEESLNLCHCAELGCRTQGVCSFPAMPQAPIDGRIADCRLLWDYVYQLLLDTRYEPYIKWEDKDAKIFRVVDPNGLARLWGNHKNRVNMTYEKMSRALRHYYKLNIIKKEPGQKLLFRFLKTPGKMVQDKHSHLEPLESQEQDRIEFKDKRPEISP
In short: as §1

[14] = biological target: ETV6 (Homo sapiens, UniProt P41212 1-452)
In short: as §1

Chain of SPIB (Q01892 whole entry): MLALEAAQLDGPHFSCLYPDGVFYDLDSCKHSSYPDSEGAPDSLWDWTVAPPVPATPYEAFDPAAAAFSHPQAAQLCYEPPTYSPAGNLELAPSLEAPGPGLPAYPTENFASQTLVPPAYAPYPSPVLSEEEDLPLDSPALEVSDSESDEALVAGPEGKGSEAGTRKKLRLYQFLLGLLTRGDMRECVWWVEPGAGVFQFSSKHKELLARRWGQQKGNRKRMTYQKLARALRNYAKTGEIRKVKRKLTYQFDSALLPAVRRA
Chain of ELF4 (Q99607 whole entry): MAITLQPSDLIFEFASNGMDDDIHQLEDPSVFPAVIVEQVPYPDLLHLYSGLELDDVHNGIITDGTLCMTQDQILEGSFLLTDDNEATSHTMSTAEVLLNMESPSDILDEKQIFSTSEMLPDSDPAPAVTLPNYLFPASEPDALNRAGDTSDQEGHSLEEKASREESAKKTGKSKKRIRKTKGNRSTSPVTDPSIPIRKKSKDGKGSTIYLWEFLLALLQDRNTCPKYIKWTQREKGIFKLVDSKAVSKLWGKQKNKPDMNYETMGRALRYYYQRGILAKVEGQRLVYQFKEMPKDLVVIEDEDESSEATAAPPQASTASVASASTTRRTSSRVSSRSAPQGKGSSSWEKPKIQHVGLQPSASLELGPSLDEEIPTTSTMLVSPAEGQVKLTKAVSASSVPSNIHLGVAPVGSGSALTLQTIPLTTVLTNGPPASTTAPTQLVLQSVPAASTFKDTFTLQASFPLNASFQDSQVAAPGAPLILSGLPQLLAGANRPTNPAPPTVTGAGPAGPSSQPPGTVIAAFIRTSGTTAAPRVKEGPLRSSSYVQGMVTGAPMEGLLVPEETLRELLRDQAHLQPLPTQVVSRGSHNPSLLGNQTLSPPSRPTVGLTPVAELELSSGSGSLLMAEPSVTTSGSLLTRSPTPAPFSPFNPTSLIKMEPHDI
Chain of ETV6 (P41212 whole entry): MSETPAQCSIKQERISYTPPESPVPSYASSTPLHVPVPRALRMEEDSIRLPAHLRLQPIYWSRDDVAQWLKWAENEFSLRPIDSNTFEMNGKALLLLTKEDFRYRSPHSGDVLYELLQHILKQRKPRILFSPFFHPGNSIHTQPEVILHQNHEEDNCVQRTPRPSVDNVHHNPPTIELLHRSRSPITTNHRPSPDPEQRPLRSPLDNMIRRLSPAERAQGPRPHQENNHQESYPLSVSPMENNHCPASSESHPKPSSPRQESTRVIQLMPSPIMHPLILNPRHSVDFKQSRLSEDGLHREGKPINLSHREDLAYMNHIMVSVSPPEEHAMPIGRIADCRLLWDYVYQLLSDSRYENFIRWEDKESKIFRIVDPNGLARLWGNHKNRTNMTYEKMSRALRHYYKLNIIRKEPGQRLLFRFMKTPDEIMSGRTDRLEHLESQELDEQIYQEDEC
Chain of ETV5 (P41161 whole entry): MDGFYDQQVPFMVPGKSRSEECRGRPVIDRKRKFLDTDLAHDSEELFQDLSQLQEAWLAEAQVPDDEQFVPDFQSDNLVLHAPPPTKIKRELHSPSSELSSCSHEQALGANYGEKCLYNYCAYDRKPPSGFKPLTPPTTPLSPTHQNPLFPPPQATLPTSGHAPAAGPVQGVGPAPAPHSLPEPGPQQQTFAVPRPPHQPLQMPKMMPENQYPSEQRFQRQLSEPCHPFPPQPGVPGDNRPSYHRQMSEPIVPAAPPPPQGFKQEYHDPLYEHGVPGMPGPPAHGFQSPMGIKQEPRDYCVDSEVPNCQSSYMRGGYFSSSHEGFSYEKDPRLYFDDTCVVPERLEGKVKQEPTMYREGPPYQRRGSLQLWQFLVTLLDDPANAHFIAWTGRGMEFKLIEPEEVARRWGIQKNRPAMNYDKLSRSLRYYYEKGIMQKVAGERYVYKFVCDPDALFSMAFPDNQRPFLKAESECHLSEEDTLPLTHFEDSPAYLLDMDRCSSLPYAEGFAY
Chain of ETV1 (P50549 whole entry): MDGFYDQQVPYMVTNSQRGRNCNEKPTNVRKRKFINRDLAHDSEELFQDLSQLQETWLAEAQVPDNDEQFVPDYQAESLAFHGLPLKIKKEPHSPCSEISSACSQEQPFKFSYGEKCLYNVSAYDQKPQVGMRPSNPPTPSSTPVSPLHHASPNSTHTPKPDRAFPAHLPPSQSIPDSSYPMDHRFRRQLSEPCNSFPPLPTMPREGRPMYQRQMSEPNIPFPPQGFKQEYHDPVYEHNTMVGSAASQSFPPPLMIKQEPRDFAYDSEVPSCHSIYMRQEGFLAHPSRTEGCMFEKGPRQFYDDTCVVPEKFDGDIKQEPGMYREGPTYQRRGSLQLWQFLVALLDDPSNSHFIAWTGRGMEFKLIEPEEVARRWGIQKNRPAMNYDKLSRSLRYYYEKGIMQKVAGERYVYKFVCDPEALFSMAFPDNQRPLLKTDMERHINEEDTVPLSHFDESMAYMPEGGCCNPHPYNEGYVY
Chain of ELF1 (P32519 whole entry): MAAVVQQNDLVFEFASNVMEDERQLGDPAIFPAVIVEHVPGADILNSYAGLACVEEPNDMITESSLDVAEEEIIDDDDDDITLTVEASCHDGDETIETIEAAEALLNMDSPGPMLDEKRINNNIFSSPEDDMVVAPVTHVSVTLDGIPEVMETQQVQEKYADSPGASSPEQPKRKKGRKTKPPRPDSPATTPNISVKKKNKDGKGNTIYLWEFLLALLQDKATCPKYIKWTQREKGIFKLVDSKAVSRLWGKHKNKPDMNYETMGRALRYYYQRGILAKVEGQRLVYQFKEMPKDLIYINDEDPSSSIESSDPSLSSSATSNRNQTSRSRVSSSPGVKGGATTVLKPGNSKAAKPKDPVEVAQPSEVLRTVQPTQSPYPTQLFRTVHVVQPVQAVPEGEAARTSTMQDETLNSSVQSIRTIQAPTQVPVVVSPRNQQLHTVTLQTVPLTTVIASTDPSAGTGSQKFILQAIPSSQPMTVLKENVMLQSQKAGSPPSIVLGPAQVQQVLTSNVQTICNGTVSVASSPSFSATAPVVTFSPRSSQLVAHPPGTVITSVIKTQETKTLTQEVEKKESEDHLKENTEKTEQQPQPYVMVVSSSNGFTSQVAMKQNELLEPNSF

| Sequence | binding signal [1] | binding signal [2] | binding signal [3] | binding signal [4] | binding signal [5] | binding signal [6] | binding signal [7] | binding signal [8] | binding signal [9] | binding signal [10] | binding signal [11] | binding signal [12] | binding signal [13] | binding signal [14] |
| --- | --- | --- | --- | --- | --- | --- | --- | --- | --- | --- | --- | --- | --- | --- |
| CGCACG | 1.02 fold enrichment (6-mer frequency, TF over GST control) | 1.01 fold enrichment (6-mer frequency, TF over GST control) | 1.06 fold enrichment (6-mer frequency, TF over GST control) | 1.02 fold enrichment (6-mer frequency, TF over GST control) | 1.02 fold enrichment (6-mer frequency, TF over GST control) | 1.06 fold enrichment (6-mer frequency, TF over GST control) | 1.04 fold enrichment (6-mer frequency, TF over GST control) | 1.1 fold enrichment (6-mer frequency, TF over GST control) | 1.04 fold enrichment (6-mer frequency, TF over GST control) | 1.06 fold enrichment (6-mer frequency, TF over GST control) | 1.01 fold enrichment (6-mer frequency, TF over GST control) | 1.02 fold enrichment (6-mer frequency, TF over GST control) | 1.06 fold enrichment (6-mer frequency, TF over GST control) | 1.08 fold enrichment (6-mer frequency, TF over GST control) |
| CGCGTA | 1.01 fold enrichment (6-mer frequency, TF over GST control) |  | 1.05 fold enrichment (6-mer frequency, TF over GST control) |  |  | 1 fold enrichment (6-mer frequency, TF over GST control) | 1.08 fold enrichment (6-mer frequency, TF over GST control) | 1.07 fold enrichment (6-mer frequency, TF over GST control) |  |  | 1.01 fold enrichment (6-mer frequency, TF over GST control) |  | 1.07 fold enrichment (6-mer frequency, TF over GST control) | 1.01 fold enrichment (6-mer frequency, TF over GST control) |
